In article PMC5540273 (PLoS ONE, 2017):

Key:
Conditions in all cases: concentration: 1 μM, replicates: in singlicate; n = 1
CSNK1G1 = test system: CSNK1G1
CSNK1G2 = test system: CSNK1G2
CSNK1G3 = test system: CSNK1G3
CSNK2A1 = test system: CSNK2A1
CSNK2A2 = test system: CSNK2A2
CTK = test system: T1, CTK
T1 construct: gene MATK

DAPK1 = test system: DAPK1
DAPK2 = test system: DAPK2
DAPK3 = test system: DAPK3
DCAMKL1 = test system: T2, DCAMKL1
T2 construct: gene DCLK1

DCAMKL2 = test system: T3, DCAMKL2
T3 construct: gene DCLK2

DCAMKL3 = test system: T4, DCAMKL3
T4 construct: gene DCLK3

DDR1 = test system: DDR1
DDR2 = test system: DDR2
DLK = test system: T5, DLK
T5 construct: gene MAP3K12

DMPK2 = test system: T6, DMPK2
T6 construct: gene CDC42BPG

DMPK = test system: DMPK
DRAK1 = test system: T7, DRAK1
T7 construct: gene STK17A

DRAK2 = test system: T8, DRAK2
T8 construct: gene STK17B

DYRK1A = test system: DYRK1A
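Also: KINOMEscan kinase panel screen.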

SMILES | %Inh (CSNK1G1) | %Inh (CSNK1G2) | %Inh (CSNK1G3) | %Inh (CSNK2A1) | %Inh (CSNK2A2) | %Inh (CTK) | %Inh (DAPK1) | %Inh (DAPK2) | %Inh (DAPK3) | %Inh (DCAMKL1) | %Inh (DCAMKL2) | %Inh (DCAMKL3) | %Inh (DDR1) | %Inh (DDR2) | %Inh (DLK) | %Inh (DMPK2) | %Inh (DMPK) | %Inh (DRAK1) | %Inh (DRAK2) | %Inh (DYRK1A)
O=C(Nc1n[nH]c2nc(-c3ccccc3O)ccc12)C1CC1 [SB-711880] | 0% | 0% | 28% | 49% | 84% | 36% | 12% | 0% | 21% | 22% | 0% | 0% | 1% | 0% | 32% | 0% | 0% | 3% | 0% | 9%
COc1cccc(-c2nc(-c3ccccc3)[nH]c2-c2ccncc2)c1 [SB-610250] | 0% | 0% | 22% | 0% | 0% | 0% | 0% | 0% | 19% | 14% | 22% | 14% | 78% | 49% | 16% | 68% | 0% | 0% | 0% | 22%
NCCC(NC(=O)c1cc(Br)c(-c2ccnc3[nH]ccc23)s1)c1ccccc1.O=C(O)C(F)(F)F.O=C(O)C(F)(F)F (centres unmarked) [GSK1307810] | 83% | 99% | 99.2% | 98.9% | 94.7% | 0% | 6% | 28% | 29% | 25% | 0% | 0% | 0% | 26% | 33% | 99.8% | 64% | 74% | 0% | 44%
COC(=O)Nc1nc2ccc(Oc3ccc(NC(=O)Nc4cc(C(F)(F)F)ccc4F)cc3)cc2[nH]1.Cl [GW654607] | 0% | 0% | 24% | 0% | 2% | 0% | 2% | 0% | 11% | 16% | 0% | 36% | 100% | 94.2% | 13% | 9% | 0% | 0% | 1% | 13%
N#CC1(c2cccc(C(=O)Nc3cccc(Oc4ccc5nc(NC(=O)C6CC6)sc5n4)c3)c2)CC1 | 0% | 7% | 0% | 0% | 0% | 0% | 0% | 44% | 13% | 3% | 0% | 0% | 98.6% | 99.2% | 0% | 6% | 5% | 2% | 7% | 0%
COc1cccc2c(-c3ccncc3)c(-c3ccc(F)cc3)nn12 [GW468513] | 10% | 14% | 31% | 11% | 12% | 8% | 0% | 0% | 21% | 0% | 0% | 0% | 96.2% | 90% | 46% | 98.9% | 0% | 0% | 0% | 15%
Cl.Cl.NCC(NC(=O)c1cc(-c2cccnc2)c(-c2ccnc3[nH]ccc23)s1)c1ccccc1 (centres unmarked) [GSK1323434] | 39% | 63% | 68% | 32% | 40% | 0% | 59% | 21% | 27% | 21% | 9% | 0% | 11% | 55% | 34% | 51% | 79% | 19% | 0% | 48%
Cl.N#CCc1ccc(Nc2nccc(Nc3ccc(Oc4ccccc4)cc3)n2)cc1 [GW639905] | 1% | 0% | 8% | 0% | 9% | 28% | 0% | 60% | 40% | 12% | 0% | 1% | 32% | 5% | 35% | 0% | 0% | 22% | 0% | 19%
CN(c1ccc(NC(=O)N2CCN(CCCN3CCOCC3)CC2)cc1)c1ccnc(Nc2ccc(CS(C)(=O)=O)cc2)n1.Cl [GW830899] | 19% | 6% | 5% | 0% | 0% | 0% | 4% | 0% | 0% | 0% | 0% | 5% | 36% | 54% | 24% | 0% | 0% | 0% | 13% | 0%
Cc1cccc(Nc2nc(N[C@H]3CCCC[C@H]3N)ncc2C(N)=O)c1.Cl [GSK986310] | 21% | 0% | 37% | 36% | 25% | 0% | 86% | 70% | 59% | 32% | 3% | 35% | 6% | 0% | 19% | 21% | 59% | 4% | 18% | 26%
